± gives the standard deviation. Over roughly 8,200 sequences, “pre-steady-state target cleavage rate” has its median near 0.024; the highest 2% begin near 1.3. Only a selection was taken, and the highest values are over-represented in it overall.
System: MIWI (PIWIL1) piRISC loaded with L1MC piRNA (30 nt)
Experiment: pre-steady-state target cleavage rate (min^-1); MIWI and MILI are mouse PIWI proteins and EfPiwi is from a freshwater sponge; tags in brackets are library labels; higher = faster piRNA-guided slicing of the target
Conditions: guide: L1MC piRNA 5'p-UAACUAAAUACUAUGCAAGCUGUAGGUCCU
Outline: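 With or without 500 nM GTSF1 partner protein, 1 nM active affinity-purified piRISC carrying one synthetic guide was mixed with 0.1 nM transcribed, DNA-blocked target RNA library in HEPES–potassium acetate buffer at 33 °C for 0–8 or 0–960 min. Uncleaved targets were sequenced and normalised to depth and to weakly complementary targets, three trials were pooled, and k3 was capped at 0.0001 min^-1. The pre-steady-state cleavage rate came from a burst-and-steady-state fit.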

[1] = auxiliary factor: 500 nM mouse GTSF1
[2] = auxiliary factor: none (no GTSF1)

Sequence | pre-steady-state target cleavage rate [1] | pre-steady-state target cleavage rate [2]
UCCUCGUACAGCUUGCAAAGUAUUUAGUUA | 1.32 ± 0.048 | 0.0595 ± 0.012
UCCUGGUACAGCUUGCAUAGUUAAUAGAAA | 0.023 ± 0.0089 | –
UGGAACUACAGCUUGCAUAGUAUUUAGUUA | 1.09 ± 0.041 | 0.0698 ± 0.011
UCGACCUACAGCUUGGUUAGUAUUUAGAAA | 0.224 ± 0.04 | –
AGGACGUACAGCUUGCUUAGUAUUUAGUUA | 1.31 ± 0.055 | 0.0487 ± 0.0095
UCGUCCUAGAGCUUGCAUAGUAUUUAGUUA | 0.957 ± 0.041 | 0.0436 ± 0.0072
UCCACCUACAGCUUGCAUAGUAUUUAGUA | 0.445 ± 0.043 | 0.00981 ± 0.0037
UCCACGAUCAGCUUGCAUAGUAUUUAGUUA | 1.55 ± 0.058 | 0.0711 ± 0.013
AGGACCUACAGGAUGCAUAGUAUUUAGUUA | 1.06 ± 0.092 | 0.023 ± 0.0047
UGGACCAACAGCAUGCAUAGUAUUUAGUUA | 1.24 ± 0.046 | 0.0449 ± 0.01
UCCUGCUACAGCUUGCAUAGAAAUUAGUUA | 0.2 ± 0.021 | 0.00609 ± 0.0021
UCCUCCUACAGCGUUGCAUAGUAUUUAGUUA | 0.96 ± 0.057 | 0.0256 ± 0.0045
UCGACCUACAGCUUGCAUAGUAUAUUAGUUA | 1.25 ± 0.049 | 0.0248 ± 0.0063
UCGACCUGCAGCUUGCAUAGUAUUUAGUUA | 1.41 ± 0.072 | 0.0674 ± 0.013
UCCACCUACAGCUUGCAUAGUAUUUGGUUA | 0.555 ± 0.038 | 0.0358 ± 0.0079
AGGACCAACAGCUUGCAAAGUAUUUAGUUA | 1.18 ± 0.038 | 0.0503 ± 0.01
UCCUGGAACUGCUAGCAUAGUAUUUAGUUA | 0.534 ± 0.037 | 0.00949 ± 0.0035
UGCACCUACAGCUUGCAUAGUAUUUAGUAA | 1.17 ± 0.11 | 0.0465 ± 0.0097
UCCACCUACAGCUUGCAUAGUAAAAAGAAA | 0.102 ± 0.028 | –
UCGACCAUACAGCUUGCAUAGUAUUUAGUUA | 0.86 ± 0.039 | 0.0901 ± 0.015
AGGACCUACAGCUUGGAUAGUAUUAAGUUA | 0.722 ± 0.072 | 0.0226 ± 0.004

Sequence | pre-steady-state target cleavage rate [1] | pre-steady-state target cleavage rate [2]
UCCUGGAACAGCUUGCAUAGUACUUUAGUUA | 0.472 ± 0.036 | 0.00827 ± 0.0032
AGGACCUACAGCUUGCUUAGUAUUUAGUAA | 0.862 ± 0.079 | 0.0262 ± 0.0068
AGGACCUACAGCUUGCAAUGUAUUUACAAA | 0.0775 ± 0.019 | –
UCCAGCUACACCUUGCAUAGUAUUUAGUUA | 0.797 ± 0.034 | 0.0443 ± 0.0068
UCCACCUACAGCUUGCAUAGAAUUUACAAA | 0.308 ± 0.054 | –
UCGACACUACAGCUUGCAUAGUAUUUAGUUA | 0.961 ± 0.061 | 0.0557 ± 0.0088
UGGACCUUCAGGUUGCAUAGUAUUUAGUUA | 1.14 ± 0.099 | 0.0476 ± 0.01
UCCUGGAUGAGCUUGGAUAGUAUUUACUUA | – | 0.00357 ± 0.0031
UCCACCUACUGCUUGCAUAGUAUUUACUUA | 0.243 ± 0.025 | 0.0254 ± 0.0034
UCCUGGAUGAGCUUGCUUAGUUUUUAGUUA | 0.0242 ± 0.0064 | 0.00971 ± 0.0022
UCGACGUACAGCUUGCAUAGUAUUUAGUUA | 1.56 ± 0.046 | 0.0711 ± 0.011
UCCUGGAUGAGAUUGCAUAGUAUUUAGUUA | 0.117 ± 0.011 | 0.00369 ± 0.0027
UCCUCCUUCAGCUUGCAAAGUAUUUAGUUA | 1.16 ± 0.041 | 0.0323 ± 0.0072
UCCUGGUACACGUUGCAUAGUAUUUAGUAA | 0.178 ± 0.041 | –
UCCUGGUACAGAUUGCAUAGUAUUUAGUUA | 0.58 ± 0.071 | 0.0178 ± 0.0046
UCCUCCAUACAGCUUGCAUAGUAUUUAGUUA | 0.364 ± 0.019 | 0.0335 ± 0.0051
UCCUGGAACACCUUGCAUAGUUUUUAGUUA | 0.148 ± 0.023 | 0.0142 ± 0.0044
UGGACGUACAGCUUGCAAAGUAUUUAGUUA | 1.3 ± 0.045 | 0.0558 ± 0.0096
UCCACCUACAGCUUGCAUAGUAUUCUAGUUA | 0.633 ± 0.067 | 0.0214 ± 0.0052
UCGACCUACAGGUUGCAUAGUAUUUAGUUA | 1.14 ± 0.053 | 0.0468 ± 0.0088
UCGACCUACAGCUUGCAUACAAUUUAGUUA | 0.0219 ± 0.0076 | 0.00334 ± 0.0025

Sequence | pre-steady-state target cleavage rate [1] | pre-steady-state target cleavage rate [2]
ACGAGCUACAGCUUGCAUAGUAUUUAGUUA | 1.54 ± 0.057 | 0.094 ± 0.016
UCCUGGAUGAGCUUGCAUAGUAUAUUAGUUA | 0.464 ± 0.04 | 0.00823 ± 0.004
UCCUGGAUCAGCAUUGCAUAGUAUUUAGUUA | 0.875 ± 0.036 | 0.0165 ± 0.0047
UGGACCUACAGCUUGGAUAGUAUUUAGUAA | 0.851 ± 0.062 | 0.0355 ± 0.006
AGCAGCUACAGCUUGCAUAGUAUUUAGUUA | 1.37 ± 0.067 | 0.079 ± 0.016
UCCUCCAACAGCUUGGAUAGUAUUUAGUUA | 1.3 ± 0.053 | 0.0527 ± 0.0092
UCCUGGUACAGCUUGCAUCGUAUUUAGUUA | 0.203 ± 0.024 | 0.0269 ± 0.0059
UGGACCUACAGCUUGCAUAGUAUUAAGAUA | 0.174 ± 0.028 | 0.00558 ± 0.0024
UGGACCUACAGCUUGAUAGUAUUUAGUUA | 1.03 ± 0.096 | 0.0103 ± 0.003
ACGUCCUACAGCUUGCAUAGUAUUUAGUUA | 1.52 ± 0.055 | 0.0835 ± 0.013
UGGACCUACAGUUUGCAUAGUAUUUAGUUA | 1.5 ± 0.088 | 0.0675 ± 0.013
UCCUGGAACAGCUUGCUUAGUAUUUAGUUA | 1.14 ± 0.053 | 0.0404 ± 0.0098
AGGACCUACAGCGUUGCAUAGUAUUUAGUUA | 1.21 ± 0.086 | 0.0748 ± 0.015
UGGACCAACAGCUUGCAUAGUAUUUACUUA | 0.299 ± 0.018 | 0.0367 ± 0.0063
UCCACCUACAUCUUGCAUAGUAUUUAGUUA | 0.85 ± 0.036 | 0.0567 ± 0.0096
UCCUCCAUCAGCUUGCAUAGUAUUUAGUUA | 0.739 ± 0.027 | 0.0679 ± 0.013
UCGACCUACAGCUUGCAUAGUUAUUUAGUUA | 0.0764 ± 0.016 | 0.00495 ± 0.0031
UCGACUACAGCUUGCAUAGUAUUUAGUUA | 1.3 ± 0.049 | 0.0713 ± 0.012
UCCUGCUAGAGCUUGCAUAGUAUUUACAAA | 0.186 ± 0.047 | –
AGGACCUACAGCUUGCAUAGUAUUUAGUUUA | 1.27 ± 0.067 | 0.11 ± 0.019
UCGUCGUACAGCUUGCAUAGUAUUUAGUUA | 1.31 ± 0.067 | 0.0685 ± 0.012

Sequence | pre-steady-state target cleavage rate [1] | pre-steady-state target cleavage rate [2]
UCCUGGAUCAGCUUGCUUAGUUUUUAGUUA | 0.0882 ± 0.01 | 0.0125 ± 0.0034
UCGUCCUACAGCUUGCAUAGUAUUUAGUAA | 0.82 ± 0.037 | 0.0372 ± 0.0076
UGAACCUACAGCUUGCAUAGUAUUUAGUUA | 1.63 ± 0.068 | 0.0751 ± 0.015
UCCACCUACAGCUUGCGUAGUAUUUAGUUA | 1.26 ± 0.049 | 0.0423 ± 0.0094
AGGAACUACAGCUUGCAUAGUAUUUAGUUA | 1.3 ± 0.041 | 0.0918 ± 0.016
UCCACCUACACCUUGCAUAGUUUUUAGUUA | 0.249 ± 0.032 | 0.0171 ± 0.0033
AGGACCUACAGCUUGUAUAGUAUUUAGUUA | 1.6 ± 0.061 | 0.0803 ± 0.015
UGGACCUACAGCUUGCAUAGUAUUUAGUUC [g2:g29:cont:t1C] | 1.14 ± 0.068 | 0.0625 ± 0.012
AGGACCUACAGCUUGCAUAGUAUAUUAGUUA | 1.18 ± 0.097 | 0.0609 ± 0.015
UCGACCUACAGCUUGCAUAUAUUUAGUUA | 0.489 ± 0.044 | –
UCGACCUACAGCUUGCUUAGUAUAUAGUUA | 0.879 ± 0.063 | 0.0168 ± 0.004
UCCACCAACAGCUUGCAUAGUAUUUAGUUA | 1.06 ± 0.037 | 0.0618 ± 0.011
UCGACCUACAGGUUGCAUAGUAUUUACUUA | 0.296 ± 0.04 | 0.025 ± 0.0051
UCCUGGUUCAGCUUGGAUAGUAUUUAGUUA | 0.791 ± 0.063 | 0.0603 ± 0.014
UCCACCUACAGCUUGCUUAGUAUUUAGAAA | 0.226 ± 0.037 | –
UCCUGGAACAGCUUCCAUAGUAUUUAGAAA | 0.00998 ± 0.0048 | –
UCCUCCUACACGUUGCAUAGUAUUUAGUAA | 0.507 ± 0.035 | 0.00568 ± 0.0015
UGGACCUACAGCUGGCAUAGUAUUUAGUUA | 1.04 ± 0.044 | 0.0463 ± 0.011
AGGACCUACAGCUUGCAUAGUAUAUAGUUA | 0.884 ± 0.066 | 0.0667 ± 0.017

Reference: the supplement of paper PMC10338343
